Assay results from PubChem BioAssay (EPA / NIEHS).
Calls of active or inactive are those of the source. How the source made its calls: active means hit-call score of the fitted dose curve at least 0.9, where 1 is the maximum; inactive means score below 0.9.

read-out: CYP3A5 (gene 1577); assay: LTEA_HepaRG_CYP3A5: Life Technologies and Expression Analysis (LTEA) Assay for CYP3A5 using HepaRG (AID 2283493); conditions: mRNA level, 48 h; actives raise or lower the signal
Summary of the method: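 HepaRG cells, plated 48 h then in serum-free induction medium, dosed in duplicate for 48 h with eight half-log concentrations up to 100 uM in 0.5% DMSO. Gene mRNA by Fluidigm TaqMan qRT-PCR, normalized to ACTB, GAPDH, POLR2A.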

Row | SMILES | outcome | AC50
1 | CCCCC(CC)COC(=O)CCCCCCCC(=O)OCC(CC)CCCC (configuration not stated) | inactive | 
2 | C=CCc1ccc(OC)c(OC)c1 | inactive | 
3 | CC(=O)O | inactive | 
4 | CC(C)(O)c1ccc(CNC(=O)c2cccnc2Oc2ccc(F)cc2)cc1 | inactive | 
5 | NC1CCCCC1 | inactive | 
6 | CC(=O)O[C@]1(C(C)=O)CC[C@H]2[C@@H]3C=C(Cl)C4=CC(=O)[C@@H]5C[C@@H]5[C@]4(C)[C@H]3CC[C@@]21C |  | 50 µM (active)
7 | O=C(NS(=O)(=O)/C=C/c1cccs1)c1ccc(F)cc1Br | inactive | 
8 | O=C(O)c1cccnc1 | inactive | 
9 | O=C(Oc1ccccc1)c1cccc(C(=O)Oc2ccccc2)c1 | inactive | 
10 | CCCC(=O)O | inactive | 
11 | COC(=O)CCC(=O)OC | inactive | 
12 | CC(=O)OCC(COC(C)=O)OC(C)=O | inactive | 
13 | O=C1CCCCC1 | inactive | 
14 | CC(COCC(C)OC(=O)c1ccccc1)OC(=O)c1ccccc1 (configuration not stated) | inactive | 
15 | CC(C)COC(=O)CCCCC(=O)OCC(C)C | inactive | 
16 | CC(C)c1cccc(C(C)C)c1 | inactive | 
17 | C/C=C/c1ccc(OC)cc1 | inactive | 
18 | CN(C)CCCN(C)CCCN(C)C | inactive | 
19 | CCOCCOCCO | inactive | 
20 | CCCCC(CC)COP(=O)(OCC(CC)CCCC)OCC(CC)CCCC (configuration not stated) | inactive | 
21 | CCCCCCCCCCCCCCCCO | inactive | 
22 | CC(N)=O | inactive | 
23 | CCCCCCC(CCCCCCCCCCC(=O)OCC(COC(C)=O)OC(C)=O)OC(C)=O (configuration not stated) | inactive | 
24 | NC(=Nc1ccccc1)Nc1ccccc1 | inactive | 
25 | Cc1cn([C@H]2C=C[C@@H](CO)O2)c(=O)[nH]c1=O | inactive | 
26 | CCCCCCCC(=O)OC | inactive | 
27 | CCCCC(CC)CO (configuration not stated) | inactive | 
28 | O=C(N[C@@H](c1ccccc1)[C@@H]1CCCCN1)c1cccc(C(F)(F)F)c1Cl |  | 90.6 µM (active)
29 | CCN(CC)CCOc1ccc(C(=C(Cl)c2ccccc2)c2ccccc2)cc1 | inactive | 

read-out: Fatty Acid-Binding Protein 1 (FABP1), FABP1 (gene 2168); assay: LTEA_HepaRG_FABP1: Life Technologies and Expression Analysis (LTEA) Assay for Fatty Acid-Binding Protein 1 (FABP1) using HepaRG (AID 2283494); conditions: mRNA level, 48 h; actives raise or lower the signal
Summary of the method: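 Differentiated human HepaRG cells were exposed in duplicate for 48 h in serum-free induction medium to 8-point half-log concentration series topping at 100 uM in 0.5% DMSO. FABP1 mRNA measured by TaqMan qRT-PCR, normalized to ACTB/GAPDH/POLR2A; bidirectional fit versus DMSO.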

Row | SMILES | outcome | AC50
30 | CCCCC(CC)COC(=O)CCCCCCCC(=O)OCC(CC)CCCC (configuration not stated) | inactive | 
31 | C=CCc1ccc(OC)c(OC)c1 | inactive | 
32 | CC(=O)O | inactive | 
33 | CC(C)(O)c1ccc(CNC(=O)c2cccnc2Oc2ccc(F)cc2)cc1 |  | 21.9 µM (active)
34 | NC1CCCCC1 | inactive | 
35 | CC(=O)O[C@]1(C(C)=O)CC[C@H]2[C@@H]3C=C(Cl)C4=CC(=O)[C@@H]5C[C@@H]5[C@]4(C)[C@H]3CC[C@@]21C |  | 21.7 µM (active)
36 | O=C(NS(=O)(=O)/C=C/c1cccs1)c1ccc(F)cc1Br |  | 26.6 µM (active)
37 | O=C(O)c1cccnc1 | inactive | 
38 | O=C(Oc1ccccc1)c1cccc(C(=O)Oc2ccccc2)c1 | inactive | 
39 | CCCC(=O)O | inactive | 
40 | COC(=O)CCC(=O)OC | inactive | 
41 | CC(=O)OCC(COC(C)=O)OC(C)=O | inactive | 
42 | O=C1CCCCC1 | inactive | 
43 | CC(COCC(C)OC(=O)c1ccccc1)OC(=O)c1ccccc1 (configuration not stated) | inactive | 
44 | CC(C)COC(=O)CCCCC(=O)OCC(C)C | inactive | 
45 | CC(C)c1cccc(C(C)C)c1 | inactive | 
46 | C/C=C/c1ccc(OC)cc1 | inactive | 
47 | CN(C)CCCN(C)CCCN(C)C | inactive | 
48 | CCOCCOCCO | inactive | 
49 | CCCCC(CC)COP(=O)(OCC(CC)CCCC)OCC(CC)CCCC (configuration not stated) | inactive | 
50 | CCCCCCCCCCCCCCCCO | inactive | 
51 | CC(N)=O | inactive | 
52 | CCCCCCC(CCCCCCCCCCC(=O)OCC(COC(C)=O)OC(C)=O)OC(C)=O (configuration not stated) | inactive | 
53 | NC(=Nc1ccccc1)Nc1ccccc1 | inactive | 
54 | Cc1cn([C@H]2C=C[C@@H](CO)O2)c(=O)[nH]c1=O | inactive | 
55 | CCCCCCCC(=O)OC | inactive | 
56 | CCCCC(CC)CO (configuration not stated) | inactive | 
57 | O=C(N[C@@H](c1ccccc1)[C@@H]1CCCCN1)c1cccc(C(F)(F)F)c1Cl |  | 33.2 µM (active)
58 | CCN(CC)CCOc1ccc(C(=C(Cl)c2ccccc2)c2ccccc2)cc1 | inactive | 

read-out: Cytochrome P450 4A22 (Homo sapiens) (UniProt Q5TCH4); assay: LTEA_HepaRG_CYP4A22: Life Technologies and Expression Analysis (LTEA) Assay for Cytochrome P450 4A22 (CYP4A22) using HepaRG (AID 2283495); conditions: mRNA level, 48 h; actives raise or lower the signal
Summary of the method: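 Cryopreserved HepaRG cells, plated and cultured 48 h, then switched to serum-free induction medium and treated 48 h (duplicates, up to 100 uM, half-log steps, 0.5% DMSO). Expression change of CYP4A22 was fitted bidirectionally against vehicle.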

Row | SMILES | outcome | AC50
59 | CCCCC(CC)COC(=O)CCCCCCCC(=O)OCC(CC)CCCC (configuration not stated) | inactive | 
60 | C=CCc1ccc(OC)c(OC)c1 | inactive | 
61 | CC(=O)O | inactive | 
62 | CC(C)(O)c1ccc(CNC(=O)c2cccnc2Oc2ccc(F)cc2)cc1 |  | 26.6 µM (active)
63 | NC1CCCCC1 | inactive | 
64 | CC(=O)O[C@]1(C(C)=O)CC[C@H]2[C@@H]3C=C(Cl)C4=CC(=O)[C@@H]5C[C@@H]5[C@]4(C)[C@H]3CC[C@@]21C | inactive | 
65 | O=C(NS(=O)(=O)/C=C/c1cccs1)c1ccc(F)cc1Br | inactive | 
66 | O=C(O)c1cccnc1 | inactive | 
67 | O=C(Oc1ccccc1)c1cccc(C(=O)Oc2ccccc2)c1 | inactive | 
68 | CCCC(=O)O | inactive | 
69 | COC(=O)CCC(=O)OC | inactive | 
70 | CC(=O)OCC(COC(C)=O)OC(C)=O | inactive | 
71 | O=C1CCCCC1 | inactive | 
72 | CC(COCC(C)OC(=O)c1ccccc1)OC(=O)c1ccccc1 (configuration not stated) | inactive | 
73 | CC(C)COC(=O)CCCCC(=O)OCC(C)C | inactive | 
74 | CC(C)c1cccc(C(C)C)c1 | inactive | 
75 | C/C=C/c1ccc(OC)cc1 | inactive | 
76 | CN(C)CCCN(C)CCCN(C)C | inactive | 
77 | CCOCCOCCO | inactive | 
78 | CCCCC(CC)COP(=O)(OCC(CC)CCCC)OCC(CC)CCCC (configuration not stated) | inactive | 
79 | CCCCCCCCCCCCCCCCO | inactive | 
80 | CC(N)=O | inactive | 
81 | CCCCCCC(CCCCCCCCCCC(=O)OCC(COC(C)=O)OC(C)=O)OC(C)=O (configuration not stated) | inactive | 
82 | NC(=Nc1ccccc1)Nc1ccccc1 | inactive | 
83 | Cc1cn([C@H]2C=C[C@@H](CO)O2)c(=O)[nH]c1=O | inactive | 
84 | CCCCCCCC(=O)OC | inactive | 
85 | CCCCC(CC)CO (configuration not stated) | inactive | 
86 | O=C(N[C@@H](c1ccccc1)[C@@H]1CCCCN1)c1cccc(C(F)(F)F)c1Cl |  | 23.1 µM (active)
87 | CCN(CC)CCOc1ccc(C(=C(Cl)c2ccccc2)c2ccccc2)cc1 |  | 13.3 µM (active)
